Among the data in PubChem BioAssay (EPA / NIEHS) are outcome and AC50 values, retold here.

Assay [1] can be described thus: ATG_TAL_CIS: Attagene CIS-FACTORIAL HepG2 Assay for human TAL Basal Promoter (AID 2282966).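 Also: background control endpoint measuring basal TAL promoter reporter mRNA not a specific factor.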 Particulars: HepG2 Attagene cis-factorial TAL promoter reporter; actives raise or lower the signal. A digest of the protocol:
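Basal-promoter background-control endpoint from a multiplexed HepG2 reporter panel. Cells were exposed 24 h, then reporter mRNA was read by RT-PCR/CE fluorescence and fitted in both directions relative to DMSO.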

Assay [2] can be described thus: ATG_TGFb_CIS: Attagene CIS-FACTORIAL HepG2 Assay for human Transforming Growth Factor (TGF) (AID 2282967). The following applies: HepG2 Attagene CIS TGFb reporter, mRNA transcription; actives raise or lower the signal. A digest of the protocol: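 Bidirectional fitting relative to DMSO gave the endpoint. Underlying data: reporter mRNA from HepG2 cells carrying transiently transfected cis-regulated reporter constructs, harvested 24 h after dosing and analyzed by RT-PCR and capillary electrophoresis.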

Assay [3] is described as follows: ATG_VDRE_CIS: Attagene CIS-FACTORIAL HepG2 Assay for human Vitamin D Receptor Element (VDRE) (AID 2282968). The following applies: HepG2 VDRE cis-reporter transcription, actives raise or lower the signal. A digest of the protocol:
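Readout is VDRE-driven reporter mRNA reflecting endogenous factor activity in human HepG2 cells, sampled 24 h post-dose. Quantification used labelled RT-PCR products separated by capillary electrophoresis; bidirectional analysis relative to DMSO.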

In assay [4] the target is X-box-binding protein 1 (Homo sapiens) (UniProt P17861). In words: ATG_Xbp1_CIS: Attagene CIS-FACTORIAL HepG2 Assay for human X-box Binding Protein 1 (XBP1) (AID 2282972). Particulars: HepG2 XBP1 cis-element reporter, Attagene multiplex; actives raise or lower the signal. In a few lines:
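Read-out: fluorescent reporter mRNA fragments resolved by capillary electrophoresis after RT-PCR. Human HepG2 liver cells carried transfected cis-promoter reporter units and were exposed to chemicals for 24 hours. Gain or loss of signal fitted relative to DMSO baseline.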

The target of assay [5] is Glucocorticoid receptor (Homo sapiens) (UniProt P04150). Put plainly: ATG_GR_TRANS: Attagene TRANS-FACTORIAL HepG2 Assay for human Glucocorticoid Receptor (GR) (AID 2282978; active = hit-call score of the fitted dose curve at least 0.9, where 1 is the maximum;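 also: activators score as hits since higher reporter transcript over DMSO is fitted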). The following applies: HepG2 Attagene TRANS GR reporter, mRNA transcription. A digest of the protocol:
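Measurement of GAL4-UAS-driven reporter mRNA in human HepG2 liver cells 24 h post-dosing, using RT-PCR with fluorescent labelling and capillary electrophoresis; the transfected constructs report exogenous NR-GAL4 chimera activity, fitted upward against DMSO.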

Assay [6] deals with Oxysterols receptor LXR-alpha (Homo sapiens) (UniProt Q13133). In words: ATG_LXRa_TRANS: Attagene TRANS-FACTORIAL HepG2 Assay for human Liver X Receptor alpha (LXRa) (AID 2282980; active = hit-call score of the fitted dose curve at least 0.9, where 1 is the maximum). The following applies: HepG2 Attagene TRANS reporter, LXRa transactivation. In a few lines: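 HepG2 cells transiently transfected with GAL4-UAS reporter units for chimeric NR-Gal4 proteins, exposed to chemicals for 24 h. Reporter mRNA quantified by RT-PCR and capillary electrophoresis; gain of signal fitted relative to DMSO.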
Oxysterols receptor LXR-alpha (Homo sapiens), sequence (Q13133 whole entry, looked up, the tested form may be a part): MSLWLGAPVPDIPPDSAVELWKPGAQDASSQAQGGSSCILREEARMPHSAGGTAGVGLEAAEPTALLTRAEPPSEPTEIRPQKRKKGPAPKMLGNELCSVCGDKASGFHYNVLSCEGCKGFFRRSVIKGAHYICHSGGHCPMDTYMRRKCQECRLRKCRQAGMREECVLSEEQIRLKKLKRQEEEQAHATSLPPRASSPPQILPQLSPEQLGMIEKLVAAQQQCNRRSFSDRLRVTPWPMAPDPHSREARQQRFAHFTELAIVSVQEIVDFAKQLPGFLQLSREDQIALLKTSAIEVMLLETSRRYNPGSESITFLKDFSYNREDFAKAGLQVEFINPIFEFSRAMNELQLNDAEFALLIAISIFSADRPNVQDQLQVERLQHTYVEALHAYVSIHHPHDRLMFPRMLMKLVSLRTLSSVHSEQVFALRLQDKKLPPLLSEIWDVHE

Assay [7] deals with Oxysterols receptor LXR-beta (Homo sapiens) (UniProt P55055). In words: ATG_LXRb_TRANS: Attagene TRANS-FACTORIAL HepG2 Assay for human Liver X Receptor beta (LXRb) (AID 2282981; active = hit-call score of the fitted dose curve at least 0.9, where 1 is the maximum). The following applies: HepG2 Attagene TRANS GAL4-LXRb reporter, mRNA. In a few lines:
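After 24 h chemical treatment of transfected HepG2 cells carrying exogenous NR-Gal4 chimeras, reporter mRNA was quantified by fluorescent RT-PCR and capillary electrophoresis; activity taken as increase over DMSO controls.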

Assay [8] can be described thus: ATG_M_06_TRANS: Attagene TRANS-FACTORIAL HepG2 Assay for M06 Transcription Factor (Internal Marker) (AID 2282983; active = hit-call score of the fitted dose curve at least 0.9, where 1 is the maximum;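 as to AC50: potency for rise in reporter mRNA above DMSO baseline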;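 as to outcome: reporter transcript level by RT-PCR then capillary electrophoresis fluorescence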). The following applies: HepG2 Attagene TRANS M06 internal marker reporter. A digest of the protocol:
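mRNA levels of a reporter transcript, quantified as FAM fluorescence on capillary electrophoresis, served as readout. HepG2 cells expressing exogenous GAL4-chimera reporter constructs were exposed for 24 h. Gain of signal over DMSO was evaluated.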

In assay [9] the target is Transcriptional activator Myb (Homo sapiens) (UniProt P10242). In words: ATG_Myb_CIS: Attagene CIS-FACTORIAL HepG2 Assay for human Myeloblastosis (Myb) Proto-Oncogene Transcription Factor (AID 2282986). The following applies: HepG2 Attagene CIS-FACTORIAL Myb reporter transcription; actives raise or lower the signal. In a few lines:
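Fluorescence signals from capillary electrophoresis of RT-PCR-amplified reporter cDNA give the read-out. Cells: HepG2 transfected with multiple cis-regulated reporter units. Exposure lasts 24 hours; DMSO defines baseline for gain or loss of signal.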

In assay [10] the target is Nuclear respiratory factor 1 (Homo sapiens) (UniProt Q16656). Put plainly: ATG_NRF1_CIS: Attagene CIS-FACTORIAL HepG2 Assay for human Nuclear Respiratory Factor 1 (NRF1) Orphan Gene (AID 2282987). Particulars: HepG2 NRF1 cis-element reporter, Attagene multiplex; actives raise or lower the signal. In a few lines: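 Transcriptional reporter readout, one component of a 52-endpoint multiplexed HepG2 panel. Exposure 24 h; mRNA detected via RT-PCR and fluorescent capillary electrophoresis; fitting in both directions against DMSO.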
Nuclear respiratory factor 1 (Homo sapiens), sequence (Q16656 whole entry, looked up): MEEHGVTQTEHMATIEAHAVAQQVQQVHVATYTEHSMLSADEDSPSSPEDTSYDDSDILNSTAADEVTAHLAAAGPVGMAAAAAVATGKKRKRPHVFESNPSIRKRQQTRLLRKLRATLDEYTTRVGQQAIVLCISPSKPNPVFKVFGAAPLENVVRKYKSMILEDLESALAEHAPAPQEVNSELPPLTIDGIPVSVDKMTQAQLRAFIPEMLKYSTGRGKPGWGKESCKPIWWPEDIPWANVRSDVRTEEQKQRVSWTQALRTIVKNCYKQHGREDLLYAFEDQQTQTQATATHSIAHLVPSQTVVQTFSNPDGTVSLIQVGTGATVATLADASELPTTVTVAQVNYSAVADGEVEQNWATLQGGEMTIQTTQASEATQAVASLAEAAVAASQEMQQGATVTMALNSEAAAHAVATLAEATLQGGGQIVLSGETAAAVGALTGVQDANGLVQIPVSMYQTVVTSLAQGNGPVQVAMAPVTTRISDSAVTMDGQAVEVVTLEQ

A short description of assay [11]: ATG_NFI_CIS: Attagene CIS-FACTORIAL HepG2 Assay for human Nuclear Factor I (NFI) (AID 2282989). Particulars: HepG2 cis-regulatory reporter, NFI response element transcription; actives raise or lower the signal. In a few lines: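 Cells: human liver HepG2, transiently transfected with promoter-regulated reporter transcription units. Exposure 24 h. Detection: fluorescent RT-PCR products separated by capillary electrophoresis, normalised to DMSO negative control.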

Assay [12] concerns the target Bile acid receptor (Homo sapiens) (UniProt Q96RI1). Put plainly: ATG_FXR_TRANS: Attagene TRANS-FACTORIAL HepG2 Assay for Farnesoid X Receptor (FXR) (AID 2282979; active = hit-call score of the fitted dose curve at least 0.9, where 1 is the maximum;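 also: hits raise reporter mRNA above DMSO so AC50 marks FXR activation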). Particulars: HepG2 Attagene TRANS FXR-GAL4 reporter transcription. In a few lines: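 HepG2 cells were transiently transfected with GAL4-UAS reporters driven by chimeric NR-Gal4 proteins and dosed for 24 h. Reporter mRNA was quantified by RT-PCR, fluorescent labelling, HpaI digestion and capillary electrophoresis, with gain of signal scored versus DMSO.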

The target of assay [13] is Nuclear receptor subfamily 4 group A member 2 (Homo sapiens) (UniProt P43354). Put plainly: ATG_NURR1_TRANS: Attagene TRANS-FACTORIAL HepG2 Assay for human Nuclear Receptor Related Protein 1 (NURR1) (AID 2282985; active = hit-call score of the fitted dose curve at least 0.9, where 1 is the maximum). Particulars: HepG2 Attagene TRANS reporter, mRNA readout. A digest of the protocol:
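Reporter transcript induction, measured by RT-PCR with fluorescent labelling, HpaI digestion and capillary electrophoresis, after 24 hr dosing of human HepG2 cells transiently expressing an exogenous NR-Gal4 fusion with GAL4-UAS-driven reporters; DMSO as baseline.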

Assay [14] has as its target Nuclear receptor subfamily 1 group I member 3 (Homo sapiens) (UniProt Q14994). Put plainly: ATG_CAR_TRANS: Attagene TRANS-FACTORIAL HepG2 Assay for human Constitutive Androstane Receptor (CAR) (AID 2282969; active = hit-call score of the fitted dose curve at least 0.9, where 1 is the maximum;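 also: activators raise reporter mRNA above DMSO so AC50 marks induction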). Particulars: HepG2 Attagene TRANS-FACTORIAL CAR reporter. In a few lines:
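Signal is reporter mRNA induction relative to DMSO, measured 24 h after dosing by RT-PCR with fluorescent primer extension and capillary electrophoresis. Human HepG2 liver cells carried transiently transfected chimeric NR-Gal4/GAL4-UAS reporter constructs.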

For assay [15], the target named is Steroid hormone receptor ERR1 (Homo sapiens) (UniProt P11474). Put plainly: ATG_ERRa_TRANS: Attagene TRANS-FACTORIAL HepG2 Assay for human Estrogen-Related Receptor alpha (ERRa) (AID 2282971; active = hit-call score of the fitted dose curve at least 0.9, where 1 is the maximum). The following applies: HepG2 Attagene TRANS reporter, ERRa transactivation. In a few lines: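 HepG2 cells transiently transfected with GAL4-UAS reporter units and chimeric NR-Gal4 constructs; after 24 hour compound incubation, reporter mRNA quantified by RT-PCR, fluorescent labelling and capillary electrophoresis, gain of signal versus DMSO.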

Assay [16] is described as follows: ATG_M_19_TRANS: Attagene TRANS-FACTORIAL HepG2 Assay for M19 Transcription Factor (Internal Marker) (AID 2282974; active = hit-call score of the fitted dose curve at least 0.9, where 1 is the maximum). The following applies: HepG2 Attagene TRANS-FACTORIAL M19 internal marker reporter. A digest of the protocol:
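Measured here: internal-marker reporter transcript from HepG2 cells transfected with MRTUs, harvested at 24 h. cDNA PCR products were 6-FAM labelled by primer extension, cut with HpaI for 2 h at 37 C, and resolved by CE.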

Assay [17] concerns the target Estrogen-related receptor gamma (Homo sapiens) (UniProt P62508). Put plainly: ATG_ERRg_TRANS: Attagene TRANS-FACTORIAL HepG2 Assay for human Estrogen-Related Receptor gamma (ERRg) (AID 2282977; active = hit-call score of the fitted dose curve at least 0.9, where 1 is the maximum;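 also: hits increase reporter signal over DMSO so potencies reflect activators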). The following applies: HepG2 Attagene TRANS reporter, ERRg transactivation. A digest of the protocol: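 Exogenous NR-Gal4 chimera activity measured as reporter transcript induction after 24 h in transiently transfected HepG2 cells. RNA reverse-transcribed, PCR-amplified, 6-FAM-labelled and resolved by capillary electrophoresis; increase over DMSO baseline.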

For assay [18], the target named is Hepatocyte nuclear factor 4-alpha (Homo sapiens) (UniProt P41235). In words: ATG_HNF4a_TRANS: Attagene TRANS-FACTORIAL HepG2 Assay for human Hepatocyte Nuclear Factor 4 alpha (HNF4a) (AID 2282982; active = hit-call score of the fitted dose curve at least 0.9, where 1 is the maximum). Particulars: HepG2 HNF4a transactivation reporter, mRNA readout. In a few lines: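 Activity of an exogenous HNF4a–Gal4 fusion scored as induced GAL4-UAS reporter transcripts after 24 h chemical exposure of transfected human HepG2 cells. Read-out via RT-PCR with 6-FAM labelling and capillary electrophoresis; rise over DMSO baseline.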
Hepatocyte nuclear factor 4-alpha (Homo sapiens), sequence (P41235 whole entry, looked up, the tested form may be a part): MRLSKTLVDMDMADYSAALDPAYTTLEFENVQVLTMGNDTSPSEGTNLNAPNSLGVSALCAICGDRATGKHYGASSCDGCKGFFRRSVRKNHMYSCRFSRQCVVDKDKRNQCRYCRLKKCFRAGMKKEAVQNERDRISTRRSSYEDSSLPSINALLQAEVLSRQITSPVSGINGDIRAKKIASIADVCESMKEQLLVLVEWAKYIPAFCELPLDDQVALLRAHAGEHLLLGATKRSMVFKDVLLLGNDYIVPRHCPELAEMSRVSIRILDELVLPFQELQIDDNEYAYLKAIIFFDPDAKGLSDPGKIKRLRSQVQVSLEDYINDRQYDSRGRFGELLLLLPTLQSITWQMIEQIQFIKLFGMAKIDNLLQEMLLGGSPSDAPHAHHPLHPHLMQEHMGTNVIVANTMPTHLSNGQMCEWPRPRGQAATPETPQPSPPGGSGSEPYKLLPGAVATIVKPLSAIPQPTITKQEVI

Assay [19] can be described thus: ATG_M_32_TRANS: Attagene TRANS-FACTORIAL HepG2 Assay for M32 Transcription Factor (Internal Marker) (AID 2282984; active = hit-call score of the fitted dose curve at least 0.9, where 1 is the maximum;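 also: transcript level of a background control reporter unit measured by RT-PCR and capillary electrophoresis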). Particulars: HepG2 Attagene TRANS M32 internal marker reporter. In a few lines: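 Internal background reporter in transfected HepG2: after 24 h chemical exposure, RNA reverse-transcribed, reporter cDNA amplified, fluorescently labelled and HpaI-cut, then sized by capillary electrophoresis. Gain of signal fitted against DMSO control.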

Results filed as inconclusive are left out. Active and inactive are the calls of the source. The calls were made as follows, unless noted: active = hit-call score of the fitted dose curve at least 0.9, where 1 is the maximum; inactive = score below 0.9.

X-box-binding protein 1 (Homo sapiens), sequence (P17861 whole entry, looked up, the tested form may be a part): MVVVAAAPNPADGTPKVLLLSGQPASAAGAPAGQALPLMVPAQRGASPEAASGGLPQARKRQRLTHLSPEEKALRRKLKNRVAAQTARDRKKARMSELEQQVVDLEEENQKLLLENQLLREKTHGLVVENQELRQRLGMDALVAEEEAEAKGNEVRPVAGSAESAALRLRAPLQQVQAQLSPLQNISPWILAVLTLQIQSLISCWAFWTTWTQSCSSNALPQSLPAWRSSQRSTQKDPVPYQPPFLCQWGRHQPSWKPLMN
Nuclear receptor subfamily 4 group A member 2 (Homo sapiens), sequence (P43354 whole entry, looked up, the tested form may be a part): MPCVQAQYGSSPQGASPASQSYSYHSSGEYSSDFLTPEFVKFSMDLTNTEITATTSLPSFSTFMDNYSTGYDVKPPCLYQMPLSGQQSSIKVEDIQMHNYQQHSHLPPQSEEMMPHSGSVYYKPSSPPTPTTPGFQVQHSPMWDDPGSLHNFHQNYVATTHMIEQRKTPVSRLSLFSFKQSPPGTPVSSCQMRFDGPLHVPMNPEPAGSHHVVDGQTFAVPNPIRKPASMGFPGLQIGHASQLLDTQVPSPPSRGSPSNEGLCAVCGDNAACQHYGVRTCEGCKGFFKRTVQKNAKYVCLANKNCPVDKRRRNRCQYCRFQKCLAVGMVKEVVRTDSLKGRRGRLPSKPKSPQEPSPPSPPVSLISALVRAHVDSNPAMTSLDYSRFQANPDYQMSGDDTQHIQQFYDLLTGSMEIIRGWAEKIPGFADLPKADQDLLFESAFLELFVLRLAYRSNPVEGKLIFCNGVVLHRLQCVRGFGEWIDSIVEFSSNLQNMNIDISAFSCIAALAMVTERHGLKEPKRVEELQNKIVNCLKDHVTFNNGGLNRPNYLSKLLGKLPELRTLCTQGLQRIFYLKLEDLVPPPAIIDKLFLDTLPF
Oxysterols receptor LXR-beta (Homo sapiens), sequence (P55055 whole entry, looked up, the tested form may be a part): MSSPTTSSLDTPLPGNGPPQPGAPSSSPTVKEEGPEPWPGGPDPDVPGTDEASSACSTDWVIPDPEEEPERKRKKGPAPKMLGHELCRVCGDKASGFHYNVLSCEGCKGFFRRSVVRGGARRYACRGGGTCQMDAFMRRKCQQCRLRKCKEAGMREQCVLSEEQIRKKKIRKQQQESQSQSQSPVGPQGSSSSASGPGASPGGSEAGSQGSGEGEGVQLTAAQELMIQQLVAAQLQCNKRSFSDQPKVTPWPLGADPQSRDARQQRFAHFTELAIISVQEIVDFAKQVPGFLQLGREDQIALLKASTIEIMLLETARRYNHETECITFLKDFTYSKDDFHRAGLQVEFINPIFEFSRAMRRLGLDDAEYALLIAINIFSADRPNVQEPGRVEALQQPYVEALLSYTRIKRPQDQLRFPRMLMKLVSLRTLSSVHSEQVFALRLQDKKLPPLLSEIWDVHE
Bile acid receptor (Homo sapiens), sequence (Q96RI1 whole entry, looked up, the tested form may be a part): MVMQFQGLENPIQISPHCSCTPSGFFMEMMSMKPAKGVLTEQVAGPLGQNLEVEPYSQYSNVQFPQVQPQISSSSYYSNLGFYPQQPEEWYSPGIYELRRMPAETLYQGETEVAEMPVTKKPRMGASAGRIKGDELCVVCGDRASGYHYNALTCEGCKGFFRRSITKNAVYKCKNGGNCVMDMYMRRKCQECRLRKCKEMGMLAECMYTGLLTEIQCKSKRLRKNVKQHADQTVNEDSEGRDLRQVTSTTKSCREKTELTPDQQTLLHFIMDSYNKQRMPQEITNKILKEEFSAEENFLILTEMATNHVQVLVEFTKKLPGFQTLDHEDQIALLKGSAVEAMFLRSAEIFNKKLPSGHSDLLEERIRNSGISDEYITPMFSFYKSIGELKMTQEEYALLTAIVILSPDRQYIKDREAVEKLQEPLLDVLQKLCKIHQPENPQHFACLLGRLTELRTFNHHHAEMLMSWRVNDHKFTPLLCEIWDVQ
Transcriptional activator Myb (Homo sapiens), sequence (P10242 whole entry, looked up): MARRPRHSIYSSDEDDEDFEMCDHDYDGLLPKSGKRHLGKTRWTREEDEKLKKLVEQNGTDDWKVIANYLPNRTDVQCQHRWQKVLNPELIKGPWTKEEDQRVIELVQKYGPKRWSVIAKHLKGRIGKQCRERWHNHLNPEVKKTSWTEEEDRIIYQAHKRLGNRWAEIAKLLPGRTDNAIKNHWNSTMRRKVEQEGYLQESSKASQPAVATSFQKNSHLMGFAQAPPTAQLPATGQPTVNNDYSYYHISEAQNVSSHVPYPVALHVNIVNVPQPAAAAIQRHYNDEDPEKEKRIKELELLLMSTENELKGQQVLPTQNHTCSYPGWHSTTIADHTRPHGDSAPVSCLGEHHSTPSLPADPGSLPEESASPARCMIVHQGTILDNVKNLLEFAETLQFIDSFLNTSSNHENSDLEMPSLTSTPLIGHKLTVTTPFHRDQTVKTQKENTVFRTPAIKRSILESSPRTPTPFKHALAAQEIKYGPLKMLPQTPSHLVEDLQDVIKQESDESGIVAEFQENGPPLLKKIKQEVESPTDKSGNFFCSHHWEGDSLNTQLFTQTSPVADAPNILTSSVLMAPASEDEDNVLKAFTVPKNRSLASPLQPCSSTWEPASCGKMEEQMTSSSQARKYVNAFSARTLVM
Glucocorticoid receptor (Homo sapiens), sequence (P04150 whole entry, looked up, the tested form may be a part): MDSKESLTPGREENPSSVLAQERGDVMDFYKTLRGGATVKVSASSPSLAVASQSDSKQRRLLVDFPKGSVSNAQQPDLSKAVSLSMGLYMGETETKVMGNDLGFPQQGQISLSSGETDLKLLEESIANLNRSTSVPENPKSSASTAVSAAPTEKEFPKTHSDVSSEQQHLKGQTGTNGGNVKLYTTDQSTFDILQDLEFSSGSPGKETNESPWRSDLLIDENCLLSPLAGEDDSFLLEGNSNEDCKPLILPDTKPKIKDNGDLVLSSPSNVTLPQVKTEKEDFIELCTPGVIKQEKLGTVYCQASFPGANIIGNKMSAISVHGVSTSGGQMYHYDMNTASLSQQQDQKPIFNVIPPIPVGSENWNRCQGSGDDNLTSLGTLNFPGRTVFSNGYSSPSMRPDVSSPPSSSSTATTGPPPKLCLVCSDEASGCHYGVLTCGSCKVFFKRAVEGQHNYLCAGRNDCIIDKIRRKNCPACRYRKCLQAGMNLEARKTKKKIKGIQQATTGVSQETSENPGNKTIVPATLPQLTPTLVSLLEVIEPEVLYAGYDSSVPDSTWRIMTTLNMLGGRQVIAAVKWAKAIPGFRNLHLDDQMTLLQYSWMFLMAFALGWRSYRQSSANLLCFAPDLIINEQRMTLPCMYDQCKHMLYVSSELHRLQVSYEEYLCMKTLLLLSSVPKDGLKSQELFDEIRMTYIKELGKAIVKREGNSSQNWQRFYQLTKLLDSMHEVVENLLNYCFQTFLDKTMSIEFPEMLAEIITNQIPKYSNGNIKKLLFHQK
Nuclear receptor subfamily 1 group I member 3 (Homo sapiens), sequence (Q14994 whole entry, looked up, the tested form may be a part): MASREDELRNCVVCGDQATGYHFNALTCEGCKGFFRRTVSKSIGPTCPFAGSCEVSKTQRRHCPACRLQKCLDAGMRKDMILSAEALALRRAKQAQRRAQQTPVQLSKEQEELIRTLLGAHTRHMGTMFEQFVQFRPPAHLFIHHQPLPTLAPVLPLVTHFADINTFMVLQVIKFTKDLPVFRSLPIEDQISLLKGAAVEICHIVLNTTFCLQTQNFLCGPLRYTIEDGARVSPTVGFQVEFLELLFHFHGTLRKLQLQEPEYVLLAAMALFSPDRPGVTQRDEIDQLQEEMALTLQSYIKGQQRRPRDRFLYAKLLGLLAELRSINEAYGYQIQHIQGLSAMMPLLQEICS

As for `CCc1ncc(C)[nH]1`, the compound was called inactive in assay [1], in assay [2], in assay [3], in assay [4], in [5] and in assay [6]. The outcome in [7], in [8], in [9], in assay [10] and in [11] was inactive.
One may read the AC50 as the concentration giving half of the maximal activity seen. For `O=C1CCCC=CCCCCCCCCCC1`, the compound was called inactive in assay [1], in [2], in [12], in assay [6], in assay [8] and in assay [9]. Moreover, the compound was called inactive in [10]. In addition, the AC50 was 18.4 µM (active) in [3], 55.6 µM (active) in assay [4] and 26.5 µM (active) in [13].
As for `O=Cc1ccccc1S(=O)(=O)O`, the compound was called inactive in [1], in [2], in assay [3], in assay [4], in assay [8] and in assay [13]. Also, the outcome in assay [9], in assay [10] and in [11] was inactive.
For `O=C(O)c1ccc(O)cc1`, the call in assay [1], in [2], in assay [14], in assay [15], in [16] and in assay [17] was inactive. Also, the outcome in [12], in [6], in [18], in [8], in [19] and in assay [13] was inactive. The result in [9], in [10] and in [11] was inactive.
For the compound `CC1(C)O[C@@H]2[C@@H](CO[C@@]3(COS(N)(=O)=O)OC(C)(C)O[C@@H]23)O1`, the call in [1], in assay [2], in [3], in assay [4], in [18] and in [8] was inactive. Besides, the outcome in [13], in assay [9], in [10] and in assay [11] was inactive.
Consider `CCCSc1ccc2nc(NC(=O)OC)[nH]c2c1`, for which the result in assay [1], in assay [2], in [3], in [16], in [5] and in assay [7] was inactive. For the same compound, the outcome in [8], in [19], in assay [9], in assay [10] and in assay [11] was inactive.
On to `CCCCCC(=O)CC`, for which the result in [1], in assay [2], in [3], in assay [4], in assay [12] and in assay [18] was inactive. In addition, the call in [8], in assay [9], in assay [10] and in assay [11] was inactive.
On to `CCCCCCCCCCCCCCN(CCO)CCO`, for which the call in assay [1], in assay [2], in assay [3], in [6], in assay [7] and in assay [18] was inactive. In addition, the call in [13] and in [10] was inactive. Moreover, the AC50 is 162 µM (active) in assay [8] and 17.2 µM (active) in assay [11].
On to `Cc1cc(C)nc(NS(=O)(=O)c2ccc(N)cc2)n1`, for which the outcome in assay [1], in [2], in [14], in assay [4], in assay [16] and in assay [5] was inactive. Moreover, the result in [12], in assay [18], in assay [8], in assay [19], in [13] and in assay [9] was inactive. The call in [10] and in [11] was inactive.
